The assay is described as follows: cytotoxicity in LNCaP prostate cells – cell-based, cell event count, single point, cytotoxicity control for prostate differentiation activator project, confirmation (AID 1076).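 Also: counts scatter-gated live cells after medium removal discards detached dead cells.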 The note with it: LNCaP cell loss, flow cytometry event count, 4 d, stronger effect = lower value. On the technique in general: A flow cytometer gives signals particle by particle.

Activity calls are given as the source filed them.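 The calls were made as follows: active = cell event count below 40, meaning activity score above 60 where score is 100 minus count; inactive = the rest.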

As for `CCOC(=O)c1[nH]c(C)c(C(=O)N2CCc3ccccc32)c1C`, the cell event count is, setting by setting: (at 100 µM) 13 (active); (event count, at 10 µM) 67.

Regarding `CSc1nc2ccc(Nc3nc(N4CCOCC4)nc(N4CCOCC4)n3)cc2s1`, the cell event count by setting is: (at 100 µM) 48 (inactive); (event count, at 10 µM) 138.

For `CCOC(=O)N1CCC(NC(=O)c2cc3c(-c4ccc(Cl)cc4)nn(C)c3s2)CC1`, the cell event count (at 100 µM) was 342 (inactive) and the cell event count (event count, at 10 µM) worked out at 118.

Turning to `Cc1cccc(N2CCN(C(=O)CCNC(=O)Cn3ccc4ccccc4c3=O)CC2)c1C`, the cell event count runs as follows: (at 100 µM) 8 (inactive); (event count, at 10 µM) 246.

Take `N#CC1=C(N)OC2=C(C(=O)CCC2)C1c1ccc(OC(=O)N2CCOCC2)cc1` (stereo not given): the cell event count by setting is: (at 100 µM) 293 (inactive); (event count, at 10 µM) 223.

Regarding `COc1ccc2cc3cc(C(=O)Nc4ccccc4N4CCN(C)CC4)oc3nc2c1`, the cell event count is, setting by setting: (at 100 µM) 41 (inactive); (event count, at 10 µM) 334.

Regarding `CCCc1ccc(Oc2cn[nH]c2-c2ccc(O)c(C)c2O)cc1`, the cell event count is 5 (inactive) (at 100 µM) and 106 (event count, at 10 µM).

For `COc1ccc(Cl)c(N2CCN(CCCNC(=O)Nc3ccc(C)cc3)CC2)c1`, the cell event count (at 100 µM) was 19 (inactive) and the cell event count (event count, at 10 µM) was found to be 128.

For `CCN(CCCNS(=O)(=O)c1ccc2c(c1)oc(=O)n2C)c1cccc(C)c1`, the cell event count was 27 (inactive) (at 100 µM) and 151 (event count, at 10 µM).

Turning to `Cn1nc(-c2ccc(Cl)cc2)c2cc(C(=O)NCCN3CCOCC3)sc21`, the cell event count is, setting by setting: (at 100 µM) 10 (inactive); (event count, at 10 µM) 136.

As for `CCCCCn1c(=N)n(CC(O)COc2ccccc2OC)c2ccccc21` (stereo not given), the cell event count is, setting by setting: (at 100 µM) 20 (inactive); (event count, at 10 µM) 138.

On to `Cc1ccc2c(c1)-c1c(cnn1CC(=O)Nc1ccccc1N1CCN(C)CC1)CO2`, for which the cell event count (at 100 µM) was 73 (inactive) and the cell event count (event count, at 10 µM) came to 142.

Regarding `CCCCOc1ccccc1NC(=O)Cn1c(-c2nonc2N)nc2ccccc21`, the cell event count by setting is: (at 100 µM) 99 (inactive); (event count, at 10 µM) 86.5.

For `CCc1ccc(-c2nc(CN3CCCC(C(=O)O)C3)c(C)o2)cc1` (stereo not given), the cell event count was 153 (inactive) (at 100 µM) and 123 (event count, at 10 µM).

Turning to `COCCn1c(=O)[nH]c2cc(C(=O)NCCCN3CCN(c4ccc(F)cc4)CC3)ccc2c1=O`, the cell event count by setting is: (at 100 µM) 140 (inactive); (event count, at 10 µM) 194.

As for `Cc1oc(-c2cccc(Cl)c2)nc1CN1CCC(C(=O)NCCCN2CCCC2=O)CC1`, the cell event count is 166 (inactive) (at 100 µM) and 190 (event count, at 10 µM).

For `O=C(CSc1nc2sc3c(c2c(=O)n1-c1ccccc1)CCCC3)NCc1ccco1`, the cell event count reads like this: (at 100 µM) 25 (inactive); (event count, at 10 µM) 104.

With `Cc1ccnc(NC(=O)CCC(=O)N(CC(=O)NC2CCCCC2)c2cccc(C)c2C)c1`, the cell event count reads like this: (at 100 µM) 27 (inactive); (event count, at 10 µM) 66.

With `Cn1c(C(=O)NCCN2CCN(c3ccccc3F)CC2)cc2c(=O)n(C)c3ccccc3c21`, the cell event count was 2 (inactive) (at 100 µM) and 194 (event count, at 10 µM).

For the compound `CCN1CCN(c2ncc(C(=O)Nc3cc(Cl)c(OC)cc3OC)c3ccccc23)CC1`, the cell event count by setting is: (at 100 µM) 41 (inactive); (event count, at 10 µM) 301.

Consider `CCOC(=O)N1CCC(NC(=O)c2cc3c(-c4ccccc4F)nn(C)c3s2)CC1`, for which the cell event count is 60 (inactive) (at 100 µM) and 148 (event count, at 10 µM).

In the case of `COCCNC(=O)CC(NS(=O)(=O)c1ccc(NC(C)=O)cc1)C(C)C` (stereo not given), the cell event count (at 100 µM) is 79 (inactive) and the cell event count (event count, at 10 µM) was 62.

For the compound `CCc1ccc(-c2nc(CN3CCC(C(=O)NCc4ccc(F)cc4)CC3)c(C)o2)cc1`, the cell event count reads like this: (at 100 µM) 1 (active); (event count, at 10 µM) 62.5.

As for `c1ccc(CSc2nnc(-c3cccs3)n2Cc2ccco2)cc1`, the cell event count is 55 (inactive) (at 100 µM) and 122 (event count, at 10 µM).

Turning to `Cc1oc(-c2ccc(Cl)cc2)nc1CN1CCC(C(=O)N2CCN(Cc3ccccc3)CC2)CC1`, the cell event count reads like this: (at 100 µM) 3 (inactive); (event count, at 10 µM) 224.

On to `CCCCOC(=O)CSc1nc2c(cc1C#N)C(=O)CC(C)(C)C2`, for which the cell event count is 203 (inactive) (at 100 µM) and 194 (event count, at 10 µM).

In the case of `COc1ccc(N2CCN(CCCNC(=O)c3cc4sccc4n3C)CC2)cc1`, the cell event count (at 100 µM) is 161 (inactive) and the cell event count (event count, at 10 µM) was 251.

Turning to `Cc1ccc(S(=O)(=O)NCCCCC(NC(=O)OC(C)(C)C)C(=O)O)cc1` (stereo not given) (tested in a mixture with another compound), the cell event count is, setting by setting: (at 100 µM) 203 (inactive); (event count, at 10 µM) 138.

Take `Cc1cc(C)c2c(=O)n(CC(=O)NCCCN3CCN(c4ccccc4F)CC3)sc2n1`: the cell event count by setting is: (at 100 µM) 15 (inactive); (event count, at 10 µM) 216.

As to `CCOc1ccc(NC(=O)COc2nsnc2N2CCCCC2)cc1`, the cell event count was 23 (active) (at 100 µM) and 63.5 (event count, at 10 µM).

In the case of `Cn1cc(CNC(=O)C2c3ccccc3Oc3ccccc32)cn1`, the cell event count (at 100 µM) is 465 (inactive) and the cell event count (event count, at 10 µM) turned out to be 217.

As to `CCOC(=O)c1ccc(-c2n[nH]c(=O)c3ccccc23)cc1`, the cell event count (at 100 µM) was 345 (inactive) and the cell event count (event count, at 10 µM) was 236.

Turning to `CCc1nn(C(C)C(=O)N2CCc3ccccc3C2)c(=O)c2cc3occc3n12` (stereo not given), the cell event count is 91 (inactive) (at 100 µM) and 123 (event count, at 10 µM).

`CN1C(=O)c2ccc(S(=O)(=O)c3ccc(C(=O)O)cc3)cc2C1=O`: the cell event count is, setting by setting: (at 100 µM) 195 (inactive); (event count, at 10 µM) 166.

For the compound `CCOC(=O)N1CCN(C(=O)C2CCN(Cc3nc(-c4ccccc4C)oc3C)CC2)CC1`, the cell event count by setting is: (at 100 µM) 111 (inactive); (event count, at 10 µM) 244.

Take `O=C(Cn1c(=O)[nH]c2ccsc2c1=O)NC1CCCCCC1`: the cell event count by setting is: (at 100 µM) 120 (inactive); (event count, at 10 µM) 118.

Take `COc1ccccc1N1CCN(C(=O)CCn2c(=O)[nH]c3ccsc3c2=O)CC1`: the cell event count by setting is: (at 100 µM) 206 (inactive); (event count, at 10 µM) 224.

Take `Cc1oc(-c2cccc(Cl)c2)nc1CN1CCCC(C(=O)NC(C)c2ccc3c(c2)OCCO3)C1` (stereo not given): the cell event count was 9 (inactive) (at 100 µM) and 136 (event count, at 10 µM).

With `CCOC(=O)c1sc2ncnc(N3CCN(c4ccc(OC)cc4)CC3)c2c1C`, the cell event count runs as follows: (at 100 µM) 16 (inactive); (event count, at 10 µM) 76.5.

As for `Cn1c(C(=O)NCCCN2CCN(c3ccccc3F)CC2)cc2c(=O)[nH]c3ccccc3c21`, the cell event count runs as follows: (at 100 µM) 3 (inactive); (event count, at 10 µM) 93.
